# PubChem BioAssay AID2014 (Sanford-Burnham Center for Chemical Genomics, 2009)
# Hit rate of the full screen: of about 290,000 compounds, about 3,000 (1%) were called active. No rule for the calls is given here. Many of the other results were omitted from the sample, so actives are more common in it than they were.
# Target: Polyadenylate-binding protein 1 (Homo sapiens) (UniProt P11940)
# Experiment: blockers of PABP interaction with poly(A) – biochemical, fluorescence polarization, uHTS, primary screen (AID 2014);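 also: calls also rest on retests at 20 µM and on dose response follow-up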
# Settings: PABP-poly(A) RNA binding, stronger effect = higher value
# Chain of Polyadenylate-binding protein 1 (Homo sapiens) (P11940 whole entry, looked up): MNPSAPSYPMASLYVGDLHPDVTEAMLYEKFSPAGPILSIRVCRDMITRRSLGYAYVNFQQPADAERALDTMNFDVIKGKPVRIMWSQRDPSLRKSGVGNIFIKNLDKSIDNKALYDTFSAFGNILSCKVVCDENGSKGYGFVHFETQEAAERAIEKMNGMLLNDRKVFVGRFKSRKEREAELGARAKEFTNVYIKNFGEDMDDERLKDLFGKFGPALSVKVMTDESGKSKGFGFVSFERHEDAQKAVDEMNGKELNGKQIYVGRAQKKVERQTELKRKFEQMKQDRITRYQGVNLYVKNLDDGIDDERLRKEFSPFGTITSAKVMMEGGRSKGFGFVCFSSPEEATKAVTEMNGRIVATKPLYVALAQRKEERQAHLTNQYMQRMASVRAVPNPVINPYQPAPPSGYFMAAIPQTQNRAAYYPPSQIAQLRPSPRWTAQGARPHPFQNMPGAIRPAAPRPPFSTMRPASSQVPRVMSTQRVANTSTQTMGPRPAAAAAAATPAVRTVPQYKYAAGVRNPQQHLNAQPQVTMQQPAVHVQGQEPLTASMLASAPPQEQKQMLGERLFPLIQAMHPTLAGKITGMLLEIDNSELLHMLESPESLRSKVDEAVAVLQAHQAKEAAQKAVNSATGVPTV
Structure (SMILES),inhibition (at 35 µM),"inhibition (confirmation repeats, at 20 µM)"
COc1ccc(-n2c(=O)[nH]c3cc(C(=O)NCCc4ccc(OC)c(OC)c4)ccc3c2=O)c(OC)c1,11% (inactive),–
COc1ccc(Cl)cc1NC(=O)CCS(=O)(=O)c1ccc(Br)cc1,54.8% (active),–
COC(=O)C1(C)NC(c2ccc(F)cc2)C2C(=O)N(c3ccccc3)C(=O)C21 (stereo not given),10.8% (inactive),–
COc1cc(C(=O)Nn2c(CC(C)C)nc3ccccc3c2=O)cc(OC)c1OC,1.2% (inactive),–
O=C(NCc1cccc(C(F)(F)F)c1)c1cccc(S(=O)(=O)N2CCN(Cc3ccccc3)CC2)c1,-3.2% (inactive),–
Cc1ccc(C(=O)Oc2coc(CSc3nnc(NC(=O)c4cccs4)s3)cc2=O)cc1C,-2.3% (active),88.5%
COc1ccc(C(=O)N(C)CC(O)c2ccccc2)cc1OC1CCN(C(C)=O)CC1 (stereo not given),-3.1% (inactive),–
COc1ccc(Cc2nnc(NC(=O)Cc3cccs3)s2)cc1,72.4% (active),–
CC(Cc1ccccc1)C(=O)N(C)Cc1ccccc1 (stereo not given),2% (inactive),–
CCC(=O)N1CCCc2ccccc21,59.1% (active),–
O=C(NCCCc1ccccc1)C(=O)NCC1OCCN1S(=O)(=O)c1ccccc1 (stereo not given),10.1% (inactive),–
Cc1ccc(OCC(=O)c2cc(C)n(Cc3ccco3)c2C)c([N+](=O)[O-])n1,40.8% (inactive),34.4%
Cc1cc(=O)oc(C)c1C(=O)NCc1ccc(F)cc1,28.4% (inactive),–
CCc1nnc(NC(=O)CCC(=O)N2CCN(c3cc(C)ccc3C)CC2)s1,11.5% (inactive),–
CCSc1nnc(NC(=O)c2ccc(C)cc2)s1,-4.4% (inactive),–
Cc1ccnc2nc(C(=O)Nc3nnc(-c4ccccc4)o3)nn12,-1.8% (active),82.4%
COc1ccc(CC(NC(C)=O)C(=O)NC2CCN(C(=O)c3ccc(Cl)cc3)CC2)cc1 (stereo not given),3.2% (inactive),–
NC(=O)c1sc2nc3c(c(-c4ccccc4)c2c1N)CCC3,-3.5% (inactive),–
Cc1ccc(NC(=O)CCN2C(=O)c3ccccc3C2=O)cc1C,-7.2% (inactive),–
COC(=O)c1ccc(N2CCOCC2)c(NC(=O)c2ccc3c(c2)OCCO3)c1,4.7% (inactive),–
O=C1CC(N2CCN(c3ccc(F)cc3)CC2)C(=O)N1c1ccccc1 (stereo not given),48.8% (inactive),–
Cc1cccc(C(=O)N2CCCC(Nc3ccc(C(C)C)cc3)C2)n1 (stereo not given),6.3% (inactive),–
CCc1nc2cccnc2n1-c1ccc(C(=O)O)cc1,73.7% (active),87.5%
N#CC1=C(N)Oc2c(sc3ccccc23)C1c1ccco1 (stereo not given),86.3% (active),–
Cn1c2ccccc2c(=O)c2c(=O)n(Cc3ccco3)c(COc3ccccc3)nc21,1.9% (active),54.5%

Structure (SMILES),inhibition (at 35 µM),"inhibition (confirmation repeats, at 20 µM)"
Cc1ccc(N2NC(=O)/C(=C/C=C/c3ccco3)C2=O)cc1C,12.2% (inactive),–
COCCn1c(SCC(=O)Nc2nc(C)cs2)nnc1C(C)C,2.9% (inactive),–
COc1cccc(CC(=O)Nc2nc(-c3ccc(OC)c(OC)c3)cs2)c1,3.9% (inactive),–
Cc1cccc2[nH]c(CN(C)C(=O)C3CCC(=O)N(CCc4ccccc4)C3)nc12 (stereo not given),-4.2% (inactive),–
Cc1cccc(C)c1N1C(=O)CN(Cc2ccccc2)C1=S,8.2% (inactive),–
COC(OC)c1ccnc(SCc2ccccc2Cl)n1,-6.4% (inactive),–
COc1cc2c(cc1O)[C@H](Cc1ccc(Oc3cc(C[C@@H]4NCCc5cc(OC)c(O)cc54)ccc3O)cc1)NCC2,0.1% (active),91.3%
CN1C(=O)/C(=C\c2ccc(-c3ccccc3)o2)SC1=S,19.8% (inactive),–
CCOC(=O)c1c(S(=O)(=O)Nc2ccc(CN3CCC(C)CC3)cc2)c(C)n(C)c1C,-2.2% (inactive),–
Cc1ccc(C(=O)NCC(=O)NCc2cc(=O)n(C)c(=O)n2C)cc1,1.4% (inactive),–
Cc1ccc2nc3c(cc(C(=O)NCCc4ccccc4)c(=N)n3CC3CCCO3)c(=O)n2c1 (stereo not given),83.3% (active),–
Cc1cc(C)n2nc(SCC(N)=O)nc2n1,51.5% (active),81.1%
CCC1(CC)Cc2ccccc2-c2nc(CCl)[nH]c(=O)c21,-1.7% (inactive),–
COc1cccc(/C=C2\Sc3ccc(C(=O)NCC4CCCO4)cc3N(C)C2=O)c1 (stereo not given),8.6% (inactive),–
CCc1ccc(Nc2ncc3c(n2)CC(c2ccco2)CC3=O)cc1 (stereo not given),6.2% (inactive),–
O=C(N/N=C/c1ccc([N+](=O)[O-])o1)c1cccc(S(=O)(=O)N2CCOCC2)c1,-5% (inactive),12.9%
COc1ccc(CNC(=O)c2cc3c(=O)n4ccccc4nc3n(CC3CCCO3)c2=N)cc1 (stereo not given),-5.2% (inactive),–
NNC(=O)c1cnn(-c2ccccc2)c1C(F)(F)F,10.3% (inactive),–
CCOc1ccccc1NC(=O)Cc1cccs1,4.2% (inactive),–
CCOC(=O)c1ccccc1NC(=O)COC(=O)CCC(=O)N1CCOCC1,-1.1% (inactive),–
Cc1cc2ccccn2c1C(=O)c1cccc(F)c1,2.5% (inactive),–
CCc1ccc(N2CC(C(=O)N3CCCCCC3)CC2=O)cc1 (stereo not given),-12.2% (inactive),–
O=C(CN1C2=NCCN2c2ccccc21)c1cccs1,88.7% (active),105%
O=C(O)c1ccc(OCC2CCCO2)cc1 (stereo not given),6.4% (inactive),–
COC(=O)Cc1ccc(NC(=S)NCc2ccc(Cl)cc2)cc1,1.5% (inactive),–

Structure (SMILES),inhibition (at 35 µM),"inhibition (confirmation repeats, at 20 µM)"
O=C(Cc1ccccc1F)NC1CCSc2ccccc21 (stereo not given),0.4% (inactive),–
COc1ccc2[nH]c(=O)c(-c3noc(-c4ccc(F)cc4)n3)cc2c1,1.1% (inactive),–
COc1cccc(NC(=S)NCc2ccco2)c1,3.2% (inactive),–
Cc1cccc(NC(=O)Cc2ccc(Br)cc2)n1,-9.8% (inactive),–
O=C(N/C(=C\c1ccc([N+](=O)[O-])cc1)C(=O)N1CCCCC1)c1ccco1,4.9% (inactive),–
Cc1ccc(C(=O)O)cc1-c1ccc(/C=C2\SC(=O)N(CC(=O)Nc3ccc4c(c3)OCO4)C2=O)o1,62.5% (active),–
Cc1ccc(-c2nc(-c3ccncc3)no2)c(C)c1,9.6% (inactive),–
CCN(CC)c1ccc(/C=N/Nc2nc(C)cc(=O)[nH]2)cc1,-2.5% (inactive),–
CC(NC(=O)c1cc(=O)[nH]c2ccccc12)c1ccc(F)cc1F (stereo not given),12.3% (inactive),–
C=CCN1C=C2C(=O)C(C)(OC(=O)CCc3ccccc3)C(=O)C=C2C=C1c1ccc(C#N)cc1 (stereo not given),38.3% (active),80.1%
COc1ccccc1C(=O)Nc1ccnn1C1CCN(C(=O)C(C)(C)C)CC1,8.7% (inactive),–
COc1ccc2oc(=O)cc(CN3CCOCC3)c2c1,10.8% (inactive),–
COc1ccc(N2CCN(C(=S)Nc3ccc(S(N)(=O)=O)cc3)CC2)cc1,-0.4% (inactive),–
CC(/C=N/NC(=O)c1ccncc1)=C\c1ccco1,14.8% (inactive),–
CC(C)c1ccc(S(=O)(=O)N2CCC3(CC2)OCCO3)cc1,-6.1% (inactive),–
COCc1cc(C)n(CC(=O)NCC2CCCO2)c(=O)c1C#N (stereo not given),-1.9% (inactive),–
CC(C)[C@H](NC(=O)N1CC(=O)Nc2ccccc21)C(=O)N[C@@H](Cc1c[nH]c2ccccc12)C(=O)O,-3.1% (inactive),–
COC(=O)c1c(NC(=O)c2c(Cl)cnn2C)sc(C)c1C,-5.8% (inactive),–
CN(C)c1ccc(S(=O)(=O)NCC(=O)NCC2CCCCC2)cc1[N+](=O)[O-],13.4% (inactive),–
CCN1CCN(CCNC(=O)c2ccc(/C=C3/Sc4ccccc4N(Cc4cccc(C)c4)C3=O)cc2)CC1,60.2% (active),75.8%
C=CCn1cc(Cl)cc(C(=O)Nc2ccccc2)c1=O,-10% (inactive),–
Cc1cc2c(=O)n(CC(=O)NCC(=O)Nc3ccc(C(C)C)cc3)cnc2s1,9.1% (inactive),–
O=C(CCNS(=O)(=O)c1cccs1)N1CCN(c2ccc(F)cc2)CC1,2.5% (inactive),–
CC(C)=CCN1CCN(CCCc2ccccc2)CC1CCO (stereo not given),-4.3% (inactive),–
